# Rab9 promoter act: Rab9 promoter activation. AID 485297. hit rate 2.8% among 320,000. Potency, µM (series often up to 9.22 µM), for the others: at the highest dose activation, negative = inhibition, most hits filed as activators. Huh7 Rab9 promoter-luciferase reporter, luminescence, 24 h; note: % of control where 0% means no effect; nearly all actives have a fitted effect of over 60% in size
#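 Promoter activation is measured as luciferase luminescence in Huh7 cells stably transfected with a Rab9 promoter–luciferase construct, following 24 h compound exposure at 37 °C and 10 min reagent incubation at ambient temperature.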
# SMN2 splice up: enhancers of SMN2 splice variant expression; Potency, µM (series often up to 46.1 µM), without a hit: at the top dose activity change, positive = activation, most hits filed as activators; AID 1458; HEK293 SMN2-luciferase splicing reporter, luminescence, 30-36 h; hit rate 2.8% among 210,000; note: % of control where 0% means no effect; nearly all actives have a fitted effect of over 55% in size
#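 HEK293 cells carry an SMN2 minigene-luciferase reporter in which exon 7 inclusion puts luciferase in frame. Cells were seeded at 2000 cells/well, attached for 10-12 hours, then exposed to compounds for 30-36 hours at 37C before ONE-Glo luminescence.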
# NPC1 prom act: activators of NPC1 promoter | Huh7 NPC1 promoter luciferase reporter, 24 h | Potency, µM (series often up to 9.22 µM), for the others: at the top dose activation, usual class: activators | hit rate 2.4% among 320,000 | AID 485313; note: % of control where 0% means no effect; nearly all actives have a fitted effect of over 60% in size
#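 Stably transfected Huh7 (NPC1 promoter→luciferase), 1500 cells/well in Opti-MEM + 10% FBS, 2 h settle, then compound 24 h at 37 °C. Luminescence after 10 min with Amplite reagent.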
# FLuc modulator: counter-screen for miR-21 project: firefly luciferase inhibitors or activators | P08659 | purified FLuc, Km substrates, luminescence inhibition | Potency, µM (series often up to 57.5 µM), for the others: at the highest dose activity change, negative = inhibition, most hits filed as inhibitors | hit rate 6.9% among 360,000;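 note: plate controls were vehicle for no effect and reference inhibitor for full effect; nearly all actives have a fitted effect of over 55% in size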
# Target sequence (P08659 whole entry, looked up): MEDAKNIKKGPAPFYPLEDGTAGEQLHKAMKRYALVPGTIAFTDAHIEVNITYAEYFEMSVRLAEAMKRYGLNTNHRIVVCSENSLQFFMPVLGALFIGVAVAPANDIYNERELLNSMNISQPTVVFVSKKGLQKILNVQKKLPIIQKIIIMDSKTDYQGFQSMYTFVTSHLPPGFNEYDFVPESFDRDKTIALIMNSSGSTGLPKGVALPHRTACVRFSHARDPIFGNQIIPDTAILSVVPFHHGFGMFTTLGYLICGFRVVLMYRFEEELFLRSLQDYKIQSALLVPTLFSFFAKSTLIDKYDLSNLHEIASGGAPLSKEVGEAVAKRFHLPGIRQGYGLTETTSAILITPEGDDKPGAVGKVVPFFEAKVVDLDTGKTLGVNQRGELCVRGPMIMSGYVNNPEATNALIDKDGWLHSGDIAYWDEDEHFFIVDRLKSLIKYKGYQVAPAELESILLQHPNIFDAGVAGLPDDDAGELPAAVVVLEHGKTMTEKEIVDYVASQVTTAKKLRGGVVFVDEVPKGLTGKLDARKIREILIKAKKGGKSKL
#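 Purified P. pyralis luciferase (10nM final) with 10uM D-luciferin and 10uM ATP (Km levels) in 50mM Tris acetate pH 7.5, 10mM Mg acetate, 0.01% Tween-20, 0.05% BSA; qHTS 6-point titration, ~60 µM downward; luminescence read.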
# ELG1 genotox: genotoxicity induction in ELG1-luciferase HEK293T cells; HEK293T ELG1-luciferase reporter, luminescence, 16 h; hit rate 1.3% among 330,000; Potency, µM (series often up to 46 µM), for the others: at the top dose activity change, positive = activation, hits mostly activators; AID 504466; note: % of control where 0% means no effect; nearly all actives have a fitted effect of over 60% in size
#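 Quantitative HTS format in 1536-well plates. HEK293T ELG1-luciferase reporter cells receive test compound and are incubated 16 hr at 37 °C, 5% CO2; ONE-Glo added, 30 min room temperature, then luminescence read.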
# ELG1 DNA repair: inhibitors of ELG1-dependent DNA repair in HEK293T cells; HEK293T ELG1-luciferase reporter, luminescence, 16 h; DNA damage induced by 5-fluorouridine; Potency, µM (highest dose often 46.1 µM), for inactives: at the top dose activity change, negative = inhibition, usual class: inhibitors; hit rate 2.3% among 330,000; AID 504467; note: % is set by controls: 0 for no effect and ±100 for the full control effect; nearly all actives have a fitted effect of over 55% in size
#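 HEK293T cells expressing luciferase-tagged ELG1 (2,000/well) received 5-Fluorouridine plus compound or DMSO for 16 hr at 37 °C. Luciferase was read by ONE-Glo luminescence after 30 min at room temperature.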
# * marks the source's active call; other numbers are inactive results; ? = inconclusive; . = no result shown; [ ] = dose if it differs, or a comment. Sampled rows, rich in hits. Any-hit rate of the full collection: about 9.4%. Calls come from the whole dose curve; as a rule, active = well fitted curve in the direction sought with a large enough effect; inconclusive = small, poorly fitted or top-dose-only effect, or another doubt; inactive = no such curve, though single readings can be large; an effect the other way counts as inactive or inconclusive. Potency is the fitted concentration of half-maximal effect.
SMILES,Rab9 promoter act,SMN2 splice up,NPC1 prom act,FLuc modulator,ELG1 genotox,ELG1 DNA repair
CCOC(=O)c1ccc(-c2ccc(/C=N/NC(=O)Cc3nnc(N)s3)o2)cc1,3.2µM*,.,2.5µM*,?,14%,?
Cc1ccc(S(=O)(=O)Nc2cc(Cl)c3oc4c(c3c2)CCCC4)cc1,.,-28%,.,?,.,.
O=C(Nc1nnc(SCC(=O)N2CCCc3ccccc32)s1)c1ccccc1,?,11µM*,?,1.5µM*,12%,?
C=CCOC(=O)c1sc(NC(=O)c2ccco2)nc1C,?,?,?,9.5µM*,21µM*,?
COc1ccc(C(=O)Nc2nc3ccccc3s2)c(OC)c1,-25%,.,?,0.015µM*,-28%,3.7µM*
O=C(CSc1nnc2scc(-c3ccccc3)n12)Nc1ccc2c(c1)OCCO2,-2%,?,1%,2%,0%,?
CC1CCN(S(=O)(=O)c2ccc3ncn(CC(=O)N4CCN(C)CC4)c(=O)c3c2)CC1,-8%,.,-7%,-2%,-3%,-6%
COc1ccccc1C(=O)Nc1nc(-c2ccccc2)ns1,.,9%,.,?,.,.
COc1ccc2nc(SCC(=O)N3CCNC3=O)[nH]c2c1,2µM*,?,2.5µM*,21µM*,?,?
O=C(N/N=C/c1cccnc1)c1ccccc1OCc1ccc(Br)cc1,12%,-51%,9%,?,-14%,12µM*
Cc1oc2ncnc(N3CCOCC3)c2c1C(=O)NCc1ccccc1,.,.,.,-1%,.,.
CCOC(=O)c1c(Nc2ccc(OC)cc2)nnc(-c2ccccc2)c1-c1ccccc1,.,-49%,.,-5%,.,.
CS(=O)(=O)N1CCN(c2ccc(NC(=O)c3ccc([N+](=O)[O-])o3)cc2)CC1,2.2µM*,.,?,-16%,?,?
COc1ccc(/C(N)=N/OC(=O)CN(C)S(=O)(=O)c2ccccc2)cc1,-2%,1%,-1%,-19%,-8%,-14%
Cc1ccc(OCCOc2cccc3ccc(C)nc23)c([N+](=O)[O-])c1,2%,18%,6%,21µM*,0%,-3%
Nc1cc(N)cc(-c2nc3ccccc3[nH]2)c1,25%,?,25%,24µM*,?,35%
COc1ccc(Nc2nc(-c3ccc(OC)cc3)c(CCC(=O)O)s2)cc1,-8%,.,-5%,?,3%,?
Cc1cnc(C(=O)Nc2cccc(-c3nnc4n3CCCCC4)c2)cn1,6%,-18%,1%,4%,1%,-3%
Cc1cccnc1NC(=O)NC(=O)c1ccc(C(C)(C)C)s1,2.2µM*,.,?,5.4µM*,?,?
Cc1ccc(/C=N/c2sc3c(c2C#N)CCCCC3)o1,4µM*,-32%,4.5µM*,0.17µM*,1.5µM*,?
NC(=O)c1ccsc1NC(=O)c1ccc2c(c1)CCCC2,?,1.6µM*,?,0.6µM*,2.6µM*,?
CCOc1ccc(NC(=O)Nc2ccccc2SC)cc1,?,.,4µM*,2.7µM*,?,?
Cc1cccc(-n2c(=O)c3ccccc3n(Cc3ccc(F)cc3)c2=O)c1,.,13%,.,0%,.,.
CCOc1ccc(/C=C/c2nc(C#N)c(N3CCN(c4ccc(OC)cc4)CC3)o2)cc1,.,-6%,.,3%,.,.
Cc1ccccc1NC(=O)c1nc(S(C)(=O)=O)ncc1N(Cc1ccco1)Cc1sccc1C,.,.,.,1%,.,.
SMILES,Rab9 promoter act,SMN2 splice up,NPC1 prom act,FLuc modulator,ELG1 genotox,ELG1 DNA repair
COC(=O)c1sccc1NC(=O)Nc1ccc(C)cc1,-1%,.,1%,1.7µM*,?,?
CCOc1ccc(NC(=O)CN(C)C(=O)c2ccccc2OCCOc2ccccc2)cc1OCC,-2%,.,-4%,0%,-10%,12µM*
O=C(Nc1ccc2nc(SCC(=O)N3CCCC3)sc2c1)c1ccccc1,.,.,.,-19%,.,.
Cc1ccc(-c2onc3ccc(C4(C)OCCO4)cc23)cc1,-2%,-9%,0%,-2%,6%,-1%
Cc1ccc2cccc(OCc3cccc([N+](=O)[O-])c3)c2n1,1%[1.84 µM],.,-1%,-3%,-8%,-2%
COc1ccc(CNC(=O)Cc2c(C(=O)O)c(C)cn2C)cc1,.,.,.,-3%,.,.
N=c1oc2ccccc2cc1-c1nc(-c2ccccc2)cs1,12%,2%,2%,4.8µM*,8%,?
O=C(/C=C/c1ccc(-c2ccccc2[N+](=O)[O-])o1)c1ccc(Br)cc1,3%,-13%,19%,?,5%,0%
O=C(O)c1ccc(-c2nc(-c3ccc(Cl)cc3)cs2)cc1,0.32µM*,4.5µM*,?,0.95µM*,19%,?
CS(=O)(=O)c1cccc(C(=O)OCC(=O)c2ccc3c(c2)OCCO3)c1,10%,.,0%,1.7µM*,4%,24%
Cc1ccc(C2=NNC(C(O)C(O)C(O)C(O)CO)S2)cc1 (centres undefined),12%,-29%,2%,21µM*,?,?
O=C(c1cc(COc2c(F)cccc2F)on1)N1CCC(c2ccccc2F)C1 (centres undefined),?,.,29%,15µM*,?,?
CCCN(CC1CC1)C(=O)CSc1ncnc2sc(C)c(C)c12,-2%,-29%,0%,-1%,-6%,18µM*
CCC(=O)N1CCc2cc(S(=O)(=O)NCCC(=O)NCc3ccc(C)cc3)ccc21,.,-6%,.,-3%,.,.
Cc1cc(N=Nc2ccc(C)c(N=Nc3cc(C)c(N)cc3N)c2)c(N)cc1N,2.8µM*,.,2.8µM*,0.54µM*,2.3µM*,?
N#Cc1c(/N=C/c2ccco2)sc2c1CCC2,-1%,.,-3%,2.4µM*,2%,?
Cc1ccc(COc2ccc(C)nc2[N+](=O)[O-])cc1,0.71µM*,.,0.79µM*,2.4µM*,3.7µM*,?
Cc1ccc(CCNC(=O)C2CCC(=O)N(Cc3ccccc3F)C2)o1 (centres undefined),?,.,?,?,18µM*,?
Cc1ccc2ccccc2c1[N+](=O)[O-],.,6%,.,.,.,.
Fc1ccccc1Nc1n[nH]c(=S)s1,?,13µM*,14%,?,?,?
Cn1c(Sc2nc3ccccc3n2C)nc2ccccc21,2%,14%,-4%,0%,-5%,?
C[C@@H]1CN([C@@H](C)CO)C(=O)c2cc(NS(C)(=O)=O)ccc2O[C@@H]1CN(C)S(=O)(=O)c1ccccc1,.,.,.,.,5%,14%
COC(=O)c1sccc1NC(=O)c1ccccc1,-3%,8%,-5%,-2%,0%,13%
